Data as given in PubChem BioAssay (NCATS).
Records with an inconclusive call do not appear. Activity calls are given as the source filed them. Calls come from the whole dose curve; as a rule, active = well fitted curve in the direction sought with a large enough effect; inconclusive = small, poorly fitted or top-dose-only effect, or another doubt; inactive = no such curve, though single readings can be large; an effect the other way counts as inactive or inconclusive.

How the values were obtained:
[1] = Quantitative High-Throughput drug screen in 47 multiple myeloma cell lines against the NCATS MIPE library collection: KMS12BM_JCRB cell viability assay (AID 1918971); conditions: KMS12BM myeloma viability, CellTiter-Glo ATP, 48 h; series mostly up to 45.8 µM; note: nearly all actives have a fitted effect of over 35% in size
Procedure, shortened: (§1)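 CellTiter-Glo luminescence (ATP) after 48 h compound exposure, 37C/5% CO2; 500 cells/well; MIPE 4.0 approved/investigational drugs pinned in; DMSO = 100%, media only = 0% viability.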

[2] = Quantitative High-Throughput drug screen in 47 multiple myeloma cell lines against the NCATS MIPE library collection: KMS12PE_JCRB cell viability assay (AID 1918972); conditions: KMS12PE myeloma viability, CellTiter-Glo ATP, 48 h; series mostly up to 45.8 µM; note: nearly all actives have a fitted effect of over 30% in size
Procedure, shortened: (§2)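 Myeloma cell lines, 500 cells per well, exposed to MIPE 4.0 library compounds for 48 h at 37C, 5% CO2. Viability from ATP by CellTiter-Glo luminescence; normalised to DMSO (100%) and media-only (0%) wells.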

[3] = Quantitative High-Throughput drug screen in 47 multiple myeloma cell lines against the NCATS MIPE library collection: KMS20_JCRB cell viability assay (AID 1918973); conditions: CellTiter-Glo ATP, 48 h; series mostly up to 45.8 µM; note: nearly all actives have a fitted effect of over 45% in size
Procedure, shortened: as §2

[4] = Quantitative High-Throughput drug screen in 47 multiple myeloma cell lines against the NCATS MIPE library collection: MMM1_PLB cell viability assay (AID 1918976); conditions: MMM1 myeloma cells viability, CellTiter-Glo, 48 h; series mostly up to 45.8 µM; note: nearly all actives have a fitted effect of over 35% in size
Procedure, shortened: (§3)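 500 cells/well per myeloma line exposed to pinned MIPE 4.0 compounds for 48 h at 37 °C, 5% CO2. Viability read as ATP by CellTiter-Glo luminescence, normalised to DMSO-only (100%) and media-only (0%) wells.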

[5] = Quantitative High-Throughput drug screen in 47 multiple myeloma cell lines against the NCATS MIPE library collection: NCIH929_DSMZ cell viability assay (AID 1918978); conditions: NCI-H929 myeloma viability, CellTiter-Glo ATP, 48 h; series mostly up to 45.8 µM; note: nearly all actives have a fitted effect of over 35% in size
Procedure, shortened: as §3

[6] = Quantitative High-Throughput drug screen in 47 multiple myeloma cell lines against the NCATS MIPE library collection: OCIMY1_PLB cell viability assay (AID 1918979); conditions: OCI-MY1 myeloma viability, CellTiter-Glo ATP, 48 h; series mostly up to 45.8 µM; note: nearly all actives have a fitted effect of over 35% in size
Procedure, shortened: as §3

[7] = Quantitative High-Throughput drug screen in 47 multiple myeloma cell lines against the NCATS MIPE library collection: MM1S_ATCC cell viability assay (AID 1918980); conditions: MM1S myeloma viability, CellTiter-Glo ATP luminescence, 48 h; series mostly up to 45.8 µM; note: nearly all actives have a fitted effect of over 45% in size
Procedure, shortened: as §3

[8] = Quantitative High-Throughput drug screen in 47 multiple myeloma cell lines against the NCATS MIPE library collection: KMS21BM_JCRB cell viability assay (AID 1918974); conditions: ATP luminescence, 48 h; viability: at 45.8 µM (top of the series) unless noted
Procedure, shortened: as §2

[9] = Quantitative High-Throughput drug screen in 47 multiple myeloma cell lines against the NCATS MIPE library collection: KMS26_JCRB cell viability assay (AID 1918975); conditions: KMS26 myeloma cells viability, CellTiter-Glo ATP, 48 h; series mostly up to 45.8 µM; note: nearly all actives have a fitted effect of over 45% in size
Procedure, shortened: as §1

[10] = Quantitative High-Throughput drug screen in 47 multiple myeloma cell lines against the NCATS MIPE library collection: MOLP8_DSMZ cell viability assay (AID 1918977); conditions: MOLP8 myeloma viability, CellTiter-Glo ATP luminescence, 48 h; series mostly up to 45.8 µM; note: nearly all actives have a fitted effect of over 45% in size
Procedure, shortened: as §3

Measured: Potency
Potency is the fitted concentration of half-maximal effect.

Cc1ccc(Nc2cc(-c3cccc(N4C(=O)c5ccccc5C4=O)c3)ncn2)cc1NS(C)(=O)=O
inactive: [6]
active: [1] 20.9 µM | [2] 26.4 µM | [3] 26.4 µM | [4] 20.9 µM | [5] 3.32 µM | [7] 20.9 µM

Cc1ccn(-c2ccc(-c3ncco3)cc2)c(=O)c1-c1ccc2nc(N)ncc2c1
active: [1] 13.2 µM | [2] 5.26 µM | [3] 8.33 µM
inactive: [5] | [6]

Clc1ccc(C(c2ccc(Cl)cc2)n2cc[n+](CC(OCc3ccc(Cl)cc3Cl)c3ccc(Cl)cc3Cl)c2)cc1 (stereo not drawn)
active: [1] 23.5 µM | [2] 7.43 µM | [3] 8.33 µM | [8] 8.33 µM | [9] 16.6 µM | [4] 18.7 µM | [10] 18.7 µM | [5] 9.35 µM | [7] 16.6 µM

CCOc1ccc(Nc2nc(-c3c(C)nc4ccccn34)cs2)cc1
active: [1] 0.0066 µM | [2] 0.003 µM | [9] 0.332 µM | [4] 20.9 µM | [5] 0.0526 µM
inactive: [3]

CC1(C)CCC2=C(O1)c1ccccc1C(=O)C2=O
active: [1] 20.9 µM | [2] 5.9 µM | [3] 18.7 µM | [9] 18.7 µM | [4] 2.64 µM | [10] 20.9 µM | [7] 26.4 µM

Oc1ccc(C2CCN(c3ccnc4ccccc34)CC2)cc1O
active: [1] 16.6 µM | [2] 18.7 µM | [3] 18.7 µM | [8] 23.5 µM | [9] 18.7 µM | [4] 9.35 µM | [5] 18.7 µM

CCc1ccc(OCc2ccccc2C(=O)Nc2ccc3nc(C)cc(N)c3c2)cc1
active: [1] 7.43 µM | [2] 0.935 µM | [3] 0.59 µM | [9] 6.62 µM | [4] 6.62 µM | [10] 7.43 µM | [6] 8.33 µM | [7] 4.69 µM

COc1cc2ncnc(-n3nc(-c4ccccn4)nc3N)c2cc1OC
active: [1] 7.43 µM | [2] 1.32 µM | [3] 6.62 µM | [9] 14.8 µM | [4] 4.18 µM | [7] 20.9 µM
inactive: [6]

c1ccc2c(-c3cnn4cc(-c5ccc(N6CCNCC6)cc5)cnc34)ccnc2c1
active: [1] 14.8 µM

c1ccc2c(Cc3c[nH]c4ccccc34)c[nH]c2c1
active: [1] 20.9 µM | [2] 5.9 µM | [3] 2.96 µM | [9] 4.69 µM | [4] 16.6 µM | [10] 18.7 µM | [5] 1.05 µM | [7] 1.32 µM

NS(=O)(=O)c1cccc2c1C(=O)c1cccc(O)c1C2=O
active: [1] 1.05 µM | [2] 0.264 µM | [3] 0.132 µM | [8] 0.148 µM | [9] 0.662 µM | [4] 0.264 µM | [6] 1.18 µM | [7] 10.5 µM

CNC(=O)c1ccc2cc(C3(O)CCn4cncc43)ccc2c1 (stereo not drawn)
inactive: [1] | [2] | [3] | [9] | [6]

CC=CC[C@@H](C)C(=O)[C@H]1C(=O)N[C@@H](C(C)C)C(=O)N(C)CC(=O)N(C)[C@@H](CC(C)C)C(=O)N[C@@H](C(C)C)C(=O)N(C)[C@@H](CC(C)C)C(=O)N[C@@H](C)C(=O)N[C@H](C)C(=O)N(C)[C@@H](CC(C)C)C(=O)N(C)[C@@H](CC(C)C)C(=O)N(C)[C@@H](C(C)C)C(=O)N1C
inactive: [2] | [6]
active: [1] 23.5 µM | [3] 1.32 µM | [4] 5.26 µM | [7] 16.6 µM

O=c1cc(N2CCOCC2)oc2c(-c3cccc4c3sc3ccccc34)cccc12
active: [1] 16.6 µM | [2] 11.8 µM | [3] 13.2 µM | [9] 20.9 µM | [4] 20.9 µM | [10] 4.18 µM | [5] 3.72 µM

CC(C)(C)NC(=O)Nc1cccc(Nc2ncc(F)c(NC(C)(C)CO)n2)c1
active: [2] 3.32 µM
inactive: [1] | [3] | [5]

O=C(O)c1ccc(-c2cc3cccnc3c(-c3ccc4nonc4c3)n2)cc1
active: [1] 20.9 µM | [2] 20.9 µM | [3] 11.8 µM | [4] 26.4 µM | [10] 26.4 µM | [5] 26.4 µM | [7] 23.5 µM

C[N+]1(C)[C@@H]2CC(OC(=O)[C@H](CO)c3ccccc3)C[C@H]1[C@H]1O[C@@H]12 (stereo partly drawn)
inactive: [1] | [2] | [3] | [9] | [10] | [5]
